Laboratory results as given in PubChem BioAssay (NCATS).
Results filed as inconclusive are left out. A call without a number means that no potency is given here. Active and inactive are the calls of the source. Calls follow the shape of the dose curve; as a rule, active = well fitted curve in the direction sought with a large enough effect; inconclusive = small, poorly fitted or top-dose-only effect, or another doubt; inactive = no such curve, though single readings can be large; an effect the other way counts as inactive or inconclusive.

Key:
[1] = qHTS of pediatric cancer cell lines to identify multiple opportunities for drug repurposing: Primary screen for DAOY cells (AID 1347090); also: nearly all actives have a fitted effect of over 55% in size; also: potency is read from the fitted curve at half-maximal effect
Procedure, shortened: (§1)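 Cell viability, CellTiter-Glo luminescence; 500-1,000 cells/well, 8- or 11-point titration, 48 h compound exposure at 37 degrees C, 5% CO2. Controls: DMSO neutral, bortezomib 2.3 µM final as positive.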

[2] = qHTS of pediatric cancer cell lines to identify multiple opportunities for drug repurposing: Primary screen for SJ-GBM2 cells (AID 1347091); also: potency is read from the fitted curve at half-maximal effect
Procedure, shortened: as §1

[3] = qHTS of pediatric cancer cell lines to identify multiple opportunities for drug repurposing: Primary screen for SK-N-MC cells (AID 1347093); also: potency is read from the fitted curve at half-maximal effect
Procedure, shortened: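 Metabolically active cells were quantified by ATP-dependent luminescence (CellTiter-Glo, 15 min at room temperature) following 48 h treatment. Cells had been plated at 500-1,000 per well and settled for 5 h beforehand.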

[4] = qHTS of pediatric cancer cell lines to identify multiple opportunities for drug repurposing: Primary screen for BT-37 cells (AID 1347094); also: potency is read from the fitted curve at half-maximal effect
Procedure, shortened: (§2)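 500-1,000 cells/well; 5 h pre-incubation 37 °C/5% CO2; compound pinned; 48 h; CellTiter-Glo, 15 min RT; luminescence. MIPE 11-pt from 0.78 nM, NPC 8-pt from 0.59 nM final. Bortezomib 2.3 µM final as positive control.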

[5] = qHTS of pediatric cancer cell lines to identify multiple opportunities for drug repurposing: Primary screen for SK-N-SH cells (AID 1347098); also: nearly all actives have a fitted effect of over 65% in size; also: potency is read from the fitted curve at half-maximal effect
Procedure, shortened: (§3)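 Cells (500-1,000/well) rested 5 h, then received compounds for 48 h; metabolically active cells were measured by CellTiter-Glo luminescence. Final concentrations spanned up to 46 µM (MIPE, 11-point) or 0.59 nM-46 µM (NPC, 8-point) in primary screens, 11-point in follow-ups.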

[6] = qHTS of pediatric cancer cell lines to identify multiple opportunities for drug repurposing: Primary screen for LAN-5 cells (AID 1347100); also: potency is read from the fitted curve at half-maximal effect
Procedure, shortened: as §3

[7] = qHTS of pediatric cancer cell lines to identify multiple opportunities for drug repurposing: Primary screen for BT-12 cells (AID 1347101); also: nearly all actives have a fitted effect of over 25% in size; also: potency is read from the fitted curve at half-maximal effect
Procedure, shortened: as §3

[8] = qHTS of pediatric cancer cell lines to identify multiple opportunities for drug repurposing: Primary screen for RD cells (AID 1347104); also: nearly all actives have a fitted effect of over 55% in size; also: potency is read from the fitted curve at half-maximal effect
Procedure, shortened: as §2

[9] = qHTS of pediatric cancer cell lines to identify multiple opportunities for drug repurposing: Primary screen for MG 63 (6-TG R) cells (AID 1347105); also: nearly all actives have a fitted effect of over 50% in size; also: potency is read from the fitted curve at half-maximal effect
Procedure, shortened: as §2

[10] = qHTS of pediatric cancer cell lines to identify multiple opportunities for drug repurposing: Primary screen for A673 cells (AID 1347092); also: nearly all actives have a fitted effect of over 45% in size; also: potency is read from the fitted curve at half-maximal effect
Procedure, shortened: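 Titration-based qHTS on A673 cells: MIPE compounds spanned 11 points (0.78 nM to 46 µM final), NPC compounds 8 points (0.59 nM to 46 µM final). Viability after 48 h was measured by ATP luminescence.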

[11] = qHTS of pediatric cancer cell lines to identify multiple opportunities for drug repurposing: Primary screen for U-2 OS cells (AID 1347096); also: nearly all actives have a fitted effect of over 50% in size
Procedure, shortened: as §3

[12] = qHTS of pediatric cancer cell lines to identify multiple opportunities for drug repurposing: Primary screen for NB1643 cells (AID 1347099); also: nearly all actives have a fitted effect of over 50% in size; also: potency is read from the fitted curve at half-maximal effect
Procedure, shortened: as §2

[13] = qHTS of pediatric cancer cell lines to identify multiple opportunities for drug repurposing: Primary screen for control Hh wild type fibroblast cells (AID 1347106); also: nearly all actives have a fitted effect of over 55% in size; also: potency is read from the fitted curve at half-maximal effect
Procedure, shortened: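 Viability after 48 h compound treatment at 37C, 500-1,000 cells/well, read as ATP luminescence with CellTiter-Glo. Primary screens used 11-point (MIPE, 0.78 nM-46 µM) or 8-point (NPC, 0.59 nM-46 µM) final concentrations; follow-up screens used 11-point dilutions.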

[14] = qHTS of pediatric cancer cell lines to identify multiple opportunities for drug repurposing: Primary screen for Rh30 cells (AID 1347107); also: series mostly up to about 46 µM; nearly all actives have a fitted effect of over 75% in size
Procedure, shortened: as §3

[15] = qHTS of pediatric cancer cell lines to identify multiple opportunities for drug repurposing: Primary screen for Saos-2 cells (AID 1347097); also: nearly all actives have a fitted effect of over 40% in size; also: potency is read from the fitted curve at half-maximal effect
Procedure, shortened: as §2

[16] = qHTS of pediatric cancer cell lines to identify multiple opportunities for drug repurposing: Primary screen for OHS-50 cells (AID 1347103); also: nearly all actives have a fitted effect of over 40% in size; also: potency is read from the fitted curve at half-maximal effect
Procedure, shortened: as §3

[17] = qHTS of pediatric cancer cell lines to identify multiple opportunities for drug repurposing: Primary screen for Rh18 cells (AID 1347102); also: nearly all actives have a fitted effect of over 65% in size; also: potency is read from the fitted curve at half-maximal effect
Procedure, shortened: as §3

[18] = qHTS of pediatric cancer cell lines to identify multiple opportunities for drug repurposing: Primary screen for NB-EBc1 cells (AID 1347095); also: potency is read from the fitted curve at half-maximal effect
Procedure, shortened: as §2

Compound | Potency [1] | Potency [2] | Potency [3] | Potency [4] | Potency [5] | Potency [6] | Potency [7] | Potency [8] | Potency [9] | Potency [10] | Potency [11] | Potency [12] | Potency [13] | Potency [14] | Potency [15] | Potency [16] | Potency [17] | Potency [18]
Cc1c[nH]c(C=C2C(=O)Nc3ccccc32)c1CCC(=O)O | inactive | 18.7 µM (active) | inactive | inactive | 24.1 µM (active) | 18.7 µM (active) | inactive | inactive | inactive |  |  |  |  |  |  |  |  | 
CO[C@H]1C[C@@H]2CC[C@@H](C)[C@@](O)(O2)C(=O)C(=O)N2CCCC[C@@H]2C(=O)O[C@H]([C@H](C)C[C@@H]2CC[C@H](OP(C)(C)=O)[C@H](OC)C2)CC(=O)[C@H](C)C=C(C)[C@@H](O)[C@@H](OC)C(=O)[C@H](C)C[C@H](C)C=CC=CC=C1C | inactive |  |  |  | inactive |  | 27.3 µM (active) | inactive | inactive | inactive | inactive | inactive | inactive | inactive |  |  |  | 
Cc1ccc(F)c(NC(=O)Nc2ccc(-c3cccc4[nH]nc(N)c34)cc2)c1 | 23.5 µM (active) | 23.5 µM (active) | 20.9 µM (active) |  | 24.1 µM (active) | 20.9 µM (active) |  |  | inactive |  |  |  | inactive | inactive | 18.7 µM (active) | 27.3 µM (active) |  | 
C[C@]12CC[C@@H]3c4ccc(O)cc4CC[C@H]3[C@H]1C[C@@H](O)[C@H]2O | inactive | inactive |  | inactive |  | inactive |  | inactive | inactive |  | inactive |  | inactive | inactive | inactive | inactive | inactive | 
O=C1NC(=O)C(=Cc2ccc(-c3ccc(F)cc3)o2)S1 |  | inactive |  |  |  | inactive |  |  |  |  | inactive |  | inactive |  |  |  | inactive | 
O=C(O)c1c(Cl)c(Cl)c(Cl)c(Cl)c1-c1c2cc(I)c(=O)c(I)c-2oc2c(I)c(O)c(I)cc12 |  |  |  |  | 24.1 µM (active) |  |  |  |  |  |  |  |  |  |  | 7.69 µM (active) |  | 
CC(=O)N(C)C1(c2ccccc2)CCN(CCC[C@]2(c3ccc(Cl)c(Cl)c3)CCCN(C(=O)c3ccccc3)C2)CC1 |  |  | 20.9 µM (active) | 30.6 µM (active) |  | 23.5 µM (active) | 27.3 µM (active) | 18.7 µM (active) |  |  |  | 23.5 µM (active) |  |  | 33.2 µM (active) | 24.3 µM (active) | 26.4 µM (active) | 
CC(C)(C)c1cc(C(=O)O)c(NC(=O)Nc2ccc3[nH]ncc3c2)s1 |  | inactive | 23.5 µM (active) | inactive | inactive | inactive | inactive |  | inactive | inactive | inactive | 23.5 µM (active) | inactive |  |  | inactive | inactive | inactive
NC(=O)c1ccc2nc(-c3ccc(Oc4ccc(Cl)cc4)cc3)[nH]c2c1 |  | inactive |  |  | inactive |  | 2.43 µM (active) |  | inactive |  | inactive |  | inactive | inactive | inactive |  | inactive | inactive
c1ccc2c(Cc3c[nH]c4ccccc34)c[nH]c2c1 | 3.72 µM (active) |  | 0.833 µM (active) |  | 9.61 µM (active) | 23.5 µM (active) |  | 14.8 µM (active) | 5.9 µM (active) | 2.35 µM (active) | inactive | 4.18 µM (active) | 4.69 µM (active) |  | 18.7 µM (active) |  |  | 
CC[C@@]1(O)C[C@H](O[C@H]2C[C@H](N(C)C)[C@H](O[C@H]3C[C@H](O)[C@H](O[C@H]4CCC(=O)[C@H](C)O4)[C@H](C)O3)[C@H](C)O2)c2c(cc3c(c2O)C(=O)c2c(O)cccc2C3=O)[C@@H]1C(=O)OC |  | 0.372 µM (active) | 18.7 µM (active) | 0.385 µM (active) |  | 2.35 µM (active) |  | inactive | inactive | 4.69 µM (active) |  |  | inactive | inactive | 16.6 µM (active) | inactive | inactive | 0.526 µM (active)
CNC(=O)c1ccccc1Sc1ccc2c(C=Cc3ccccn3)n[nH]c2c1 |  | 2.96 µM (active) | 3.32 µM (active) |  |  | 0.743 µM (active) | 19.3 µM (active) |  |  |  | inactive | 16.6 µM (active) | inactive |  | 14.8 µM (active) | 21.7 µM (active) | 14.8 µM (active) | 
CN(C)CCC=C1c2ccccc2COc2ccc(CC(=O)O)cc21 | inactive | inactive |  | inactive |  | inactive | inactive |  |  |  | inactive |  | inactive |  | inactive | inactive | inactive | inactive
CC(C)(Cc1ccc2ccccc2c1)NC[C@@H](O)COc1cccc(Cl)c1C#N | inactive |  |  | 19.3 µM (active) | 24.1 µM (active) | 18.7 µM (active) |  | inactive | inactive | 14.8 µM (active) | inactive |  | inactive | inactive | inactive | inactive | inactive | 2.35 µM (active)
CC(C)[C@H](CO)Nc1nc(Nc2ccc(C(=O)O)c(Cl)c2)c2ncn(C(C)C)c2n1 |  |  |  |  |  |  |  |  | inactive |  | inactive |  | inactive | inactive | 18.7 µM (active) |  | inactive | 23.5 µM (active)
CC1(C)CCC[C@@]2(C)[C@@H]1CC[C@@]1(C)OC(=O)C[C@H]21 | inactive |  |  | inactive | inactive | inactive | inactive | inactive | inactive |  | inactive |  | inactive |  |  |  | inactive | inactive
OC[C@H]1O[C@@H](n2cnc3c2NC=NC[C@@H]3O)C[C@H]1O |  | inactive |  | inactive | inactive | inactive | inactive | inactive | inactive |  |  |  | inactive |  | inactive | inactive | inactive | inactive
NS(=O)(=O)c1ccc(NC2=CC(=O)c3ccccc3C2=O)cc1 | inactive | inactive | 10.5 µM (active) |  | 30.4 µM (active) |  | 1.09 µM (active) |  | inactive |  | inactive | 18.7 µM (active) | inactive | inactive | 11.8 µM (active) | inactive |  | 
